Data published in PubChem BioAssay (NCATS).
Results filed as inconclusive are left out. Unmarked numbers belong to inactive results. Active and inactive are the calls of the source. Calls come from the whole dose curve; as a rule, active = well fitted curve in either direction with a large enough effect (not every such curve was filed as active); inconclusive = small, poorly fitted or top-dose-only effect, or another doubt; inactive = flat fitted curve, though single readings scatter.

Experiment: AP1 Signaling Pathway (AID 357);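 note: ME-180 reporter cells stimulated with EGF at its EC50 level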
Settings: ME-180 (cervical carcinoma) AP-1-bla reporter, EGF-induced, beta-lactamase ratio, 5 h; at 17.2 µM (top of the series) unless noted
How it was run: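 Read-out was the 460nm/530nm emission ratio (excitation 405nm) after CCF4 loading for 2.5 hours at room temperature. Cells carried an AP-1-driven beta-lactamase reporter, were stimulated with EC50 EGF plus compound for 5 hours, and AC50 values came from titrations.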
% is set by controls: 0 for no effect and ±100 for the full control effect.

**Q.** For `CN(C)c1oc(-c2cccs2)nc1C#N`, which activity change, negative = inhibition is on record?
**A.** -7.44%

**Q.** With `O=C(NCCCN1CCOCC1)C1(c2ccccc2)CCOCC1` as the compound, how does the activity change, negative = inhibition read?
**A.** 3.71%

**Q.** With `CN(C)CC(O)COc1ccc(C(C)(C)c2ccc(OCC(O)CN(C)C)cc2)cc1` (stereo not drawn) as the compound, how does the activity change, negative = inhibition read?
**A.** -0.00757%

**Q.** With `O=C(Nn1cnnc1)C(c1ccccc1)c1ccccc1` as the compound, how does the activity change, negative = inhibition read?
**A.** 13.7%

**Q.** For `CN(C)CCNC(=O)C12CC3(C)CC(C)(CC(C)(C3)C1)C2`, which activity change, negative = inhibition is on record?
**A.** 7.28%

**Q.** Which activity change, negative = inhibition does the source give for `CC(=O)[C@H]1[C@@H]2C(=O)N(c3cccc(Cl)c3)C(=O)[C@@H]2[C@H]2c3ccccc3C=CN21` here?
**A.** -11%

**Q.** With `CCNc1sc(C(=O)c2cccs2)c(N)c1C#N` as the compound, how does the activity change, negative = inhibition read?
**A.** -8.55%

**Q.** Which activity change, negative = inhibition does the source give for `Cc1cc(C)n(Cc2ccc(C(=O)NCCC3=CCCCC3)o2)n1` here?
**A.** -15.1%

**Q.** For `Cc1c(C2CC(=O)N(c3ccccc3)C2=O)[nH]n(-c2ccccc2)c1=O` (stereo not drawn), which activity change, negative = inhibition is on record?
**A.** -2.21%

**Q.** With `ONC(=Nc1ccccc1)C(=Nc1ccccc1)NO` as the compound, how does the activity change, negative = inhibition read?
**A.** 4.05%

**Q.** With `CCCC1C2C(=O)N(c3ccccc3OC)C(=O)C2ON1c1ccccc1` (stereo not drawn) as the compound, how does the activity change, negative = inhibition read?
**A.** 1.4%

**Q.** For `N#CC1(c2ccccc2)CCC(=NO)CC1` (stereo not drawn), which activity change, negative = inhibition is on record?
**A.** -5.72%

**Q.** For `c1ccc(SCc2nc3ccccc3[nH]2)nc1`, which activity change, negative = inhibition is on record?
**A.** -0.127%

**Q.** Which activity change, negative = inhibition does the source give for `CC(C)Cc1[nH]c(=O)c(C#N)c2c1COC(C)(C)C2` here?
**A.** 9.17%

**Q.** For `Nc1nc(NC(=O)Cc2ccccc2)nn1-c1ccccc1`, which activity change, negative = inhibition is on record?
**A.** 5.76%

**Q.** With `C=CCOc1nc2c(c(=O)n(Cc3ccc(Cl)cc3)c(=O)n2C)n1C` as the compound, how does the activity change, negative = inhibition read?
**A.** -10.1%

**Q.** Which activity change, negative = inhibition does the source give for `N#Cc1nc(COc2ccc(Br)cc2)oc1NCCN1CCOCC1` here?
**A.** -17.9%

**Q.** For `C=C1[C@@H](C)C2[C@H](Cc3ccccc3)NC(=O)[C@]23OC(=O)CC[C@H](O)CCC[C@H](C)C/C=C/[C@H]3[C@@H]1O` (stereo partly drawn), which activity change, negative = inhibition is on record?
**A.** -80.8% (active)

**Q.** For `Cc1nc(NCCCO)c(C#N)c2c1COC(C)(C)C2`, which activity change, negative = inhibition is on record?
**A.** -14.2%

**Q.** Which activity change, negative = inhibition does the source give for `CC(=O)N1CCN(C2c3cccc4cccc(c34)C2NS(=O)(=O)c2ccccc2)CC1` (stereo not drawn) here?
**A.** -3.48%

**Q.** For `COc1ccc2c(=O)c(-c3nc(C)cs3)coc2c1`, which activity change, negative = inhibition is on record?
**A.** 13.2%

**Q.** With `O=C(CSc1nnc(-c2ccccc2)c(-c2ccccc2)n1)N1CCOCC1` as the compound, how does the activity change, negative = inhibition read?
**A.** -3.06%

**Q.** With `Cc1cc(C)n(CC2CC(=O)N(c3ccc(Cl)c(Cl)c3)C2=O)n1` (stereo not drawn) as the compound, how does the activity change, negative = inhibition read?
**A.** -14.3%

**Q.** With `C=CCSc1nc(C)c(CC=C)c(=O)[nH]1` as the compound, how does the activity change, negative = inhibition read?
**A.** -0.627%

**Q.** Which activity change, negative = inhibition does the source give for `Cc1c(NC(=O)C(CC(=O)O)NCc2ccco2)c(=O)n(-c2ccccc2)n1C` (stereo not drawn) here?
**A.** -3.94%

**Q.** For `CC(=O)NC1(C(F)(F)F)C(=O)Nc2c1c(=O)n(C)c(=O)n2C` (stereo not drawn), which activity change, negative = inhibition is on record?
**A.** 21.1%

**Q.** With `O=C(NCc1ccccc1)/C(=N\O)c1ccccc1` as the compound, how does the activity change, negative = inhibition read?
**A.** -2.22%

**Q.** With `CC1(C)CC(=O)C=C(N=CC2=C(O)CC(C)(C)CC2=O)C1` as the compound, how does the activity change, negative = inhibition read?
**A.** 4.05%

**Q.** For `CCCOc1cccc(C2/C(=C(/O)c3ccc(F)cc3)C(=O)C(=O)N2CCN(C)C)c1` (stereo not drawn), which activity change, negative = inhibition is on record?
**A.** 3.27%

**Q.** Which activity change, negative = inhibition does the source give for `Nc1ccc2[nH]ncc2c1` here?
**A.** 5.98%

**Q.** Which activity change, negative = inhibition does the source give for `CCOC(=O)COc1nc(N(C)C)nc(N(C)C)n1` here?
**A.** 5.84%

**Q.** Which activity change, negative = inhibition does the source give for `COc1ccc(Cn2c(O)cc(=O)[nH]c2=O)cc1` here?
**A.** 27.1%

**Q.** With `C=CCn1cnc2c(c1=O)c1nc3ccccc3nc1n2-c1ccc(C)cc1` as the compound, how does the activity change, negative = inhibition read?
**A.** -1.69%

**Q.** With `COC(=O)C1C(=O)NCC1c1ccccc1` (stereo not drawn) as the compound, how does the activity change, negative = inhibition read?
**A.** 9.38%

**Q.** Which activity change, negative = inhibition does the source give for `N#Cc1nc(-c2cccs2)oc1NCCN1CCOCC1` here?
**A.** -3.9%

**Q.** Which activity change, negative = inhibition does the source give for `Fc1cnc(N2CCOCC2)nc1NCc1ccccc1` here?
**A.** 10.9%

**Q.** Which activity change, negative = inhibition does the source give for `COc1ccc(C2NC3=C(CCC3)C3(C#N)C(OC)(OC)N=C(N)C23C#N)cc1` (stereo not drawn) here?
**A.** -8.29%

**Q.** Which activity change, negative = inhibition does the source give for `Cn1nccc1C(=O)Nc1ccccc1C(=O)O` here?
**A.** -2.42%

**Q.** With `CN=C1c2cc3c(Br)c(OC)ccc3n2CCN1C` as the compound, how does the activity change, negative = inhibition read?
**A.** 4.49%

Experiment: NFAT Signaling Pathway (AID 444);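 note: carbachol stimulus at about its EC50 of 1 µM final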
Settings: Jurkat NFAT-bla M1, carbachol, beta-lactamase ratio, 5 h; at 17.2 µM (top of the series) unless noted
How it was run: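 Read-out: CCF4 FRET ratio (460 nm/530 nm) after 1 h RT dye loading, used for %activity and AC50 from titration series. Cells: Jurkat NFAT-β-lactamase/M1 line, treated with compound plus 1 uM carbachol for 5 h, 37 °C.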

**Q.** For `CN(C)c1oc(-c2cccs2)nc1C#N`, which activity change, negative = inhibition is on record?
**A.** 8.47%

**Q.** For `O=C(NCCCN1CCOCC1)C1(c2ccccc2)CCOCC1`, which activity change, negative = inhibition is on record?
**A.** -0.629%

**Q.** Which activity change, negative = inhibition does the source give for `CN(C)CC(O)COc1ccc(C(C)(C)c2ccc(OCC(O)CN(C)C)cc2)cc1` (stereo not drawn) here?
**A.** 1.57%

**Q.** For `O=C(Nn1cnnc1)C(c1ccccc1)c1ccccc1`, which activity change, negative = inhibition is on record?
**A.** -6.95%

**Q.** With `CN(C)CCNC(=O)C12CC3(C)CC(C)(CC(C)(C3)C1)C2` as the compound, how does the activity change, negative = inhibition read?
**A.** -25.2%

**Q.** With `CC(=O)[C@H]1[C@@H]2C(=O)N(c3cccc(Cl)c3)C(=O)[C@@H]2[C@H]2c3ccccc3C=CN21` as the compound, how does the activity change, negative = inhibition read?
**A.** -7.09%

**Q.** Which activity change, negative = inhibition does the source give for `CCNc1sc(C(=O)c2cccs2)c(N)c1C#N` here?
**A.** 20.9%

**Q.** Which activity change, negative = inhibition does the source give for `Cc1cc(C)n(Cc2ccc(C(=O)NCCC3=CCCCC3)o2)n1` here?
**A.** -1.94%

**Q.** Which activity change, negative = inhibition does the source give for `Cc1c(C2CC(=O)N(c3ccccc3)C2=O)[nH]n(-c2ccccc2)c1=O` (stereo not drawn) here?
**A.** -3.65%

**Q.** Which activity change, negative = inhibition does the source give for `ONC(=Nc1ccccc1)C(=Nc1ccccc1)NO` here?
**A.** 9.94%

**Q.** For `CCCC1C2C(=O)N(c3ccccc3OC)C(=O)C2ON1c1ccccc1` (stereo not drawn), which activity change, negative = inhibition is on record?
**A.** 4.89%

**Q.** For `N#CC1(c2ccccc2)CCC(=NO)CC1` (stereo not drawn), which activity change, negative = inhibition is on record?
**A.** 8.2%

**Q.** Which activity change, negative = inhibition does the source give for `c1ccc(SCc2nc3ccccc3[nH]2)nc1` here?
**A.** 6.97%

**Q.** Which activity change, negative = inhibition does the source give for `CC(C)Cc1[nH]c(=O)c(C#N)c2c1COC(C)(C)C2` here?
**A.** 17.3%

**Q.** With `Nc1nc(NC(=O)Cc2ccccc2)nn1-c1ccccc1` as the compound, how does the activity change, negative = inhibition read?
**A.** 9.17%

**Q.** Which activity change, negative = inhibition does the source give for `C=CCOc1nc2c(c(=O)n(Cc3ccc(Cl)cc3)c(=O)n2C)n1C` here?
**A.** 4.79%

**Q.** For `N#Cc1nc(COc2ccc(Br)cc2)oc1NCCN1CCOCC1`, which activity change, negative = inhibition is on record?
**A.** 10.5%

**Q.** Which activity change, negative = inhibition does the source give for `C=C1[C@@H](C)C2[C@H](Cc3ccccc3)NC(=O)[C@]23OC(=O)CC[C@H](O)CCC[C@H](C)C/C=C/[C@H]3[C@@H]1O` (stereo partly drawn) here?
**A.** -7.27%

**Q.** Which activity change, negative = inhibition does the source give for `Cc1nc(NCCCO)c(C#N)c2c1COC(C)(C)C2` here?
**A.** 1.02%

**Q.** With `CC(=O)N1CCN(C2c3cccc4cccc(c34)C2NS(=O)(=O)c2ccccc2)CC1` (stereo not drawn) as the compound, how does the activity change, negative = inhibition read?
**A.** -9.38%

**Q.** For `COc1ccc2c(=O)c(-c3nc(C)cs3)coc2c1`, which activity change, negative = inhibition is on record?
**A.** 15.3%

**Q.** With `O=C(CSc1nnc(-c2ccccc2)c(-c2ccccc2)n1)N1CCOCC1` as the compound, how does the activity change, negative = inhibition read?
**A.** 0.00472%

**Q.** Which activity change, negative = inhibition does the source give for `Cc1cc(C)n(CC2CC(=O)N(c3ccc(Cl)c(Cl)c3)C2=O)n1` (stereo not drawn) here?
**A.** -11.5%

**Q.** Which activity change, negative = inhibition does the source give for `C=CCSc1nc(C)c(CC=C)c(=O)[nH]1` here?
**A.** -22.4%

**Q.** Which activity change, negative = inhibition does the source give for `Cc1c(NC(=O)C(CC(=O)O)NCc2ccco2)c(=O)n(-c2ccccc2)n1C` (stereo not drawn) here?
**A.** 5.18%

**Q.** With `CC(=O)NC1(C(F)(F)F)C(=O)Nc2c1c(=O)n(C)c(=O)n2C` (stereo not drawn) as the compound, how does the activity change, negative = inhibition read?
**A.** 7.97%

**Q.** For `O=C(NCc1ccccc1)/C(=N\O)c1ccccc1`, which activity change, negative = inhibition is on record?
**A.** 12.4%

**Q.** Which activity change, negative = inhibition does the source give for `CC1(C)CC(=O)C=C(N=CC2=C(O)CC(C)(C)CC2=O)C1` here?
**A.** -11.2%

**Q.** For `CCCOc1cccc(C2/C(=C(/O)c3ccc(F)cc3)C(=O)C(=O)N2CCN(C)C)c1` (stereo not drawn), which activity change, negative = inhibition is on record?
**A.** 2.49%

**Q.** For `Nc1ccc2[nH]ncc2c1`, which activity change, negative = inhibition is on record?
**A.** -1.96%

**Q.** For `CCOC(=O)COc1nc(N(C)C)nc(N(C)C)n1`, which activity change, negative = inhibition is on record?
**A.** -1.43%

**Q.** With `COc1ccc(Cn2c(O)cc(=O)[nH]c2=O)cc1` as the compound, how does the activity change, negative = inhibition read?
**A.** -0.64%

**Q.** With `C=CCn1cnc2c(c1=O)c1nc3ccccc3nc1n2-c1ccc(C)cc1` as the compound, how does the activity change, negative = inhibition read?
**A.** -10.5%

**Q.** Which activity change, negative = inhibition does the source give for `COC(=O)C1C(=O)NCC1c1ccccc1` (stereo not drawn) here?
**A.** -1.78%

**Q.** With `N#Cc1nc(-c2cccs2)oc1NCCN1CCOCC1` as the compound, how does the activity change, negative = inhibition read?
**A.** -7.03%

**Q.** With `Fc1cnc(N2CCOCC2)nc1NCc1ccccc1` as the compound, how does the activity change, negative = inhibition read?
**A.** -3.23%

**Q.** With `COc1ccc(C2NC3=C(CCC3)C3(C#N)C(OC)(OC)N=C(N)C23C#N)cc1` (stereo not drawn) as the compound, how does the activity change, negative = inhibition read?
**A.** 6.55%

**Q.** With `Cn1nccc1C(=O)Nc1ccccc1C(=O)O` as the compound, how does the activity change, negative = inhibition read?
**A.** 5.13%

**Q.** With `CN=C1c2cc3c(Br)c(OC)ccc3n2CCN1C` as the compound, how does the activity change, negative = inhibition read?
**A.** -7.64%
